Screens: PubChem, National Center for Advancing Translational Sciences (NCATS)
This is a sample that favours compounds with a hit; in the whole collection about 7.7% have one here.
Giardia FBPA inh – inhibitors of Giardia lamblia fructose-1,6-bisphosphate aldolase; A8B2U2; purified Giardia FBPA; Potency, µM (doses to about 59.6 µM), for inactives: at the highest dose activity, negative = inhibition, usual class: inhibitors; 290,000 tested, 0.71% active; note: potency is the fitted concentration of half-maximal effect; nearly all actives have a fitted effect of over 55% in size
Target sequence (A8B2U2 whole entry, looked up): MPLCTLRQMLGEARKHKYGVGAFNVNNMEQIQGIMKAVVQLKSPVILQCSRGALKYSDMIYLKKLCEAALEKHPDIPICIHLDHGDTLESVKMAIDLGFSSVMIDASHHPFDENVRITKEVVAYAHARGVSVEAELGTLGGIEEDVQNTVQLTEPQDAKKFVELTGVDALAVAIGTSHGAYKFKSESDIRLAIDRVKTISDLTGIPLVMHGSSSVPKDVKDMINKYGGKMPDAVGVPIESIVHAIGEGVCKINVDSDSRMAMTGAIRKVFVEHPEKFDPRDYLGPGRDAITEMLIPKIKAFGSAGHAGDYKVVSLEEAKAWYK
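40 nM FBPA preincubated 10 min at RT with compound (up to 57.5 uM final), then substrate plus GAPDH/TPI/NAD/arsenate coupling and diaphorase/resazurin added. Fluorescence read after 20 min at RT, 525/598 nm.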
FMDV antiviral – antivirals against foot and mouth disease virus; FMDV antiviral cell-based qHTS; Potency, µM (series often up to 57.9 µM), without a hit: at the top dose activity change, negative = inhibition, actives largely listed as inhibitors; 410,000 tested, 1.2% active; AID 1159524; calls by dose curve; tested in HEK293T cells; note: read-out not given here; potency is the fitted concentration of half-maximal effect; nearly all actives have a fitted effect of over 45% in size
Tb PYK inh – T. brucei pyruvate kinase inhibition; Q57TT1; TbPYK enzyme, Kinase-Glo Plus ATP luminescence, 45 min; Potency, µM (series often up to 76.8 µM), without a hit: at the top dose activity, negative = inhibition, most hits filed as inhibitors; 410,000 tested, 0.12% active; AID 624173; note: potency is the fitted concentration of half-maximal effect; nearly all actives have a fitted effect of over 50% in size
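Screened from lowest to highest concentration, compounds were pinned into TbPYK/substrate mixtures, and ADP (130 uM final) was added. Plates sat at room temperature for 45 min prior to Kinase-Glo Plus detection by luminescence.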
HCMV inh – human cytomegalovirus inhibition; HFF cells, HCMV-luciferase reporter, 72 h; hits give low values; activity change, negative = inhibition, % at 57.5 µM; 410,000 tested, 4.5% active; in the data active = activity change below about -60%; inconclusive = no clear call, values can overlap the other calls; inactive = above about -39%
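Steps: HFFs plated, 16 h 37C; compounds added; HCMV-luciferase added to MOI 1 PFU/cell; 72 h 37C; OneGlo reagent, 5 min room temperature; luminescence read, normalized to controls.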
Sm TGR inh – S. mansoni TGR enzyme inhibition; Q962Y6; purified TGR, DTNB reduction, TNB absorbance 405 nm; Potency, µM (highest dose often 114 µM), without a hit: top-dose activity change, negative = inhibition, hits mostly inhibitors; 360,000 tested, 3% active; note: potency is the fitted concentration of half-maximal effect; nearly all actives have a fitted effect of over 60% in size
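TGR 20 nM + NADPH 100 uM (dispensed conc.), cpd preinc 15 min RT; start with NADPH (500 uM addition) then DTNB (15 mM addition). Kinetic TNB absorbance, 405 nm filter. Four-parameter Hill fit across titration.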
RE007 growth inh – less growth of the S. pombe RE007 Vpr strain. S. pombe RE007 Vpr strain, BacTiter-Glo ATP luminescence, 24 h. Potency, µM (highest dose often 92.2 µM), for the others: at the highest dose activity change, negative = less growth, most hits filed as inhibitors. 360,000 tested, 0.21% active. AID 651644; active = well fitted falling curve with a large enough effect; inconclusive = small, poorly fitted or top-dose-only effect; inactive = no such curve, though single readings can be large or run the other way; note: potency is the fitted concentration of half-maximal effect; nearly all actives have a fitted effect of over 50% in size
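Fission yeast strain RE007, carrying one chromosomally integrated HIV-1 vpr copy, was seeded at OD 0.01 in PMG+AL medium with 23 nL pinned compound. After 24 h at 30 °C and 99% humidity, viability was read by BacTiter-Glo luminescence.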
* hit, by the source's call; [ ] = dose if it differs, or a comment. Unless noted, calls come from the whole dose curve; as a rule, active = well fitted curve in the direction sought with a large enough effect; inconclusive = small, poorly fitted or top-dose-only effect, or another doubt; inactive = no such curve, though single readings can be large; an effect the other way counts as inactive or inconclusive. % is set by controls: 0 for no effect and ±100 for the full control effect.

Results for O=C(NCC(c1ccco1)S(=O)(=O)c1cccs1)c1ccc(Cl)cc1 (stereo unspecified) ?
FMDV antiviral: -15%; Tb PYK inh: 3%; HCMV inh: -14; Sm TGR inh: 14µM*

Results for CCCOc1ccccc1N1C(=O)CC(N(O)c2ccccc2)C1=O (stereo unspecified) ?
Giardia FBPA inh: -1%; FMDV antiviral: -22%; Tb PYK inh: 0%; HCMV inh: -40; Sm TGR inh: -14%; RE007 growth inh: 3%

What do the screens show for `O=C(NC1CCCCC1)C1CCN(C(=O)NCc2ccccc2)CC1`?
Giardia FBPA inh: 4%; FMDV antiviral: 13%; Tb PYK inh: 6%; HCMV inh: 4; Sm TGR inh: 6%; RE007 growth inh: 5%

Results for Clc1ccccc1Cn1c(/C=C/c2ccco2)nc2ccccc21 ?
Giardia FBPA inh: -9%; FMDV antiviral: inconclusive; Tb PYK inh: -18%; HCMV inh: -31; Sm TGR inh: 32µM*; RE007 growth inh: 32%

Results for CC(=O)n1cc([C@H]2C=C(C(=O)N3CCN(Cc4ccccc4)CC3)O[C@@H](OCCCCO)C2)c2ccccc21 ?
Giardia FBPA inh: -12%; FMDV antiviral: 0%; Tb PYK inh: -3%; Sm TGR inh: 35µM*; RE007 growth inh: -26%

Results for Cc1ncc(CC(=O)n2cc(C(=O)c3cc(F)ccc3O)cn2)s1 ?
Giardia FBPA inh: -3%; FMDV antiviral: 58%; Tb PYK inh: 4%; HCMV inh: 10; Sm TGR inh: -14%; RE007 growth inh: -8%

What do the screens show for `O=S(=O)(Nc1ccc(-c2csc(-c3ccccc3)n2)cc1)c1ccc(F)cc1`?
Giardia FBPA inh: -8%; FMDV antiviral: 13%; Tb PYK inh: -9%; HCMV inh: -36; Sm TGR inh: 15%; RE007 growth inh: -18%

Results for COC(=O)c1ccc(C(NC(=O)OCc2ccccc2)/C(=C/[C@@H](C)C(=O)Nc2ccc(OC)cc2)c2cccnc2)cc1 (stereo partly specified) ?
Giardia FBPA inh: -3%

Results for Cc1ccccc1N1C(=O)CC(N(O)c2ccccc2)C1=O (stereo unspecified) ?
Giardia FBPA inh: inconclusive; FMDV antiviral: 22%; Tb PYK inh: 1%; HCMV inh: 51; Sm TGR inh: 40µM*; RE007 growth inh: 3%

How did Cc1ccc(CNC(=O)C2CCCN(S(=O)(=O)c3cn(C)cn3)C2)cc1 (stereo unspecified) do in these assays?
FMDV antiviral: 25%; Tb PYK inh: -3%; HCMV inh: -15; Sm TGR inh: 3%

What do the screens show for `COc1cccc(CNC(=O)c2ccc3c(c2)nc2n3CCC(C)C2)c1` (stereo unspecified)?
FMDV antiviral: 19%; Tb PYK inh: 3%; HCMV inh: 28; Sm TGR inh: 15%

What do the screens show for `CCCCCCCNC(=O)C1(CC2CC(c3ccccc3)=NO2)CCNCC1` (stereo unspecified)?
FMDV antiviral: -5%; Tb PYK inh: 1%; HCMV inh: 5; Sm TGR inh: inconclusive; RE007 growth inh: -2%

How did Cc1ccccc1Nc1c(-c2ccc(Br)o2)nc2ccc(Cl)cn12 do in these assays?
FMDV antiviral: inconclusive; Tb PYK inh: 1%; HCMV inh: -14; Sm TGR inh: inconclusive

What do the screens show for `CCc1ccc(NC(=O)CN(Cc2ccccc2)S(=O)(=O)c2ccc3nc(C)sc3c2)cc1`?
FMDV antiviral: -23%; Tb PYK inh: 10%; HCMV inh: -17; Sm TGR inh: -1%

Results for CCCCCCCn1c2c(c(=N)c3ccccc31)CCC2 ?
Giardia FBPA inh: -4%; FMDV antiviral: 5µM*; Tb PYK inh: -9%; HCMV inh: -79*; Sm TGR inh: 8%; RE007 growth inh: inconclusive

How did CCc1noc(C)c1C(=O)Nc1ccc(C)c(S(=O)(=O)N2CCCCCC2)c1 do in these assays?
FMDV antiviral: 28µM*; Tb PYK inh: 2%; HCMV inh: -38; Sm TGR inh: 3%; RE007 growth inh: -14%

What do the screens show for `CCCCC[n+]1ccn(C2=C([O-])c3ccccc3C(=O)/C2=N\S(=O)(=O)c2ccccc2)c1`?
FMDV antiviral: inconclusive; Tb PYK inh: -7%; HCMV inh: -77*; Sm TGR inh: -26%; RE007 growth inh: 0%
